# “And” between values parts separate entries of the source, which are not always exact repeats. Equal values may be shown once. Inconclusive results are not listed. The source made the active and inactive calls. Unless noted, calls follow the shape of the dose curve; as a rule, active = well fitted curve in the direction sought with a large enough effect; inconclusive = small, poorly fitted or top-dose-only effect, or another doubt; inactive = no such curve, though single readings can be large; an effect the other way counts as inactive or inconclusive.
# Legend:
# [1] = Primary qHTS for inhibitors of nuclear receptor binding SET domain protein 2 (NSD2) in an isogenic RCH-ACV NSD2 p.E1099K mutant (9B) (AID 1645876); also: nearly all actives have a fitted effect of over 70% in size; also: potency is read from the fitted curve at half-maximal effect
# [2] = biological target: Metallo-beta-lactamase type 2 (Klebsiella pneumoniae) (UniProt C7C422); test: qHTS to identify inhibitors of the New Delhi Metallo-beta-lactamase (NDM): assay validation screen against the NCATS LOPAC Collection (AID 1794843);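 also: nitrocefin turnover by NDM-1 measured as 485 nm absorbance at plateau; % is scaled to controls: 0 for no effect and ±100 for the full control effect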
# In short: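 NDM-1 at 2 nM final in 50 mM HEPES pH 7.0, 1 uM ZnSO4, 0.01% Tween20, preincubated with LOPAC compounds pinned in DMSO; 50 uM nitrocefin (stock) added. Hydrolysis read as absorbance at 485 nm in the plateau phase.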
# [3] = biological target: Rap guanine nucleotide exchange factor 3 (Homo sapiens) (UniProt O95398); test: Confirmatory qHTS for agonist of cAMP-regulated guanine nucleotide exchange factor 3 (EPAC1) (AID 1645881);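 also: EPAC1 catalysed release of BODIPY-GDP from Rap1B seen as fluorescence loss; 100% = effect of cAMP agonist control; nearly all actives have a fitted effect of over 75% in size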
# [4] = biological target: Rap guanine nucleotide exchange factor 4 (Homo sapiens) (UniProt Q8WZA2); test: Confirmatory qHTS for agonist of cAMP-regulated guanine nucleotide exchange factor 4 (EPAC2) (AID 1645884);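 also: nucleotide exchange releases bodipy-GDP from Rap1 and this lowers its fluorescence; % is scaled to controls: 0 for no effect and ±100 for the full control effect; nearly all actives have a fitted effect of over 65% in size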
# [5] = biological target: Rap guanine nucleotide exchange factor 4 (Homo sapiens) (UniProt Q8WZA2); test: Confirmatory qHTS for antagonist of cAMP-regulated guanine nucleotide exchange factor 4 (EPAC2) (AID 1645885); also: nearly all actives have a fitted effect of over 25% in size; also: potency is read from the fitted curve at half-maximal effect; as to activity change, negative = inhibition: % is scaled to controls: 0 for no effect and ±100 for the full control effect
# [6] = biological target: Rap guanine nucleotide exchange factor 3 (Homo sapiens) (UniProt O95398); test: Counterscreen qHTS for antagonist of cAMP-regulated guanine nucleotide exchange factor 3 (EPAC1) (AID 1645888);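 also: fluorescence loss as bound BODIPY-GDP is released from Rap1B; % of control where 0% means no effect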
# In short: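 Measured: fluorescence of BODIPY-GDP bound to Rap1B, which falls as exchange proceeds. Conditions include 50 uM competing GDP, 5 and 30 min reads, and a later cAMP challenge for antagonist detection.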
# [7] = biological target: Catechol O-methyltransferase (Homo sapiens) (UniProt P21964); test: Confirmatory Screen for Target Class Profiling of Small Molecule Inhibitors of Methyltransferases (AID 1745852; calls by dose curve; also: potency is read from the fitted curve at half-maximal effect; as to activity change, negative = inhibition: % is scaled to controls: 0 for no effect and ±100 for the full control effect); details: MTase-Glo luminescence, SAH detection, recombinant enzyme; measured here: COMT max response; stronger effect = lower value
# [8] = biological target: Guanidinoacetate N-methyltransferase (Homo sapiens) (UniProt Q14353); test: as above; details: MTase-Glo luminescence, SAH detection, recombinant enzyme; activity change, negative = inhibition: at 57.3 µM (top of the series)
# [9] = biological target: Nicotinamide N-methyltransferase (Homo sapiens) (UniProt P40261); test: as above; details: MTase-Glo luminescence, SAH detection, recombinant enzyme; measured here: NNMT max response; stronger effect = lower value
# [10] = biological target: Phenylethanolamine N-methyltransferase (Homo sapiens) (UniProt P11086); test: as above; details: MTase-Glo luminescence, SAH detection, recombinant enzyme; measured here: PNMT max response; stronger effect = lower value
# [11] = Primary qHTS for inhibitors of nuclear receptor binding SET domain protein 2 (NSD2) in an RCH-ACV wild type WT cells (2C) (AID 1645877); also: nearly all actives have a fitted effect of over 70% in size; also: potency is read from the fitted curve at half-maximal effect
# [12] = biological target: Rap guanine nucleotide exchange factor 3 (Homo sapiens) (UniProt O95398); test: Confirmatory qHTS for antagonist of cAMP-regulated guanine nucleotide exchange factor 3 (EPAC1) (AID 1645880);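 also: plate controls were DMSO only for no effect and full effect of the ATA control for full effect; nearly all actives have a fitted effect of over 55% in size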
# In short: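 Nucleotide exchange uses 100 nM EPAC1, 250 nM RAP1B-BODIPY-GDP and 50 uM GDP, with compounds in a concentration-titration series. After 5 min at room temperature, fluorescence (480 nm ex/540 nm em) is read every 5 min for 30 min. Data are normalized to control ATA and DMSO.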
# [13] = HepG2 viability counterscreen (readout 2: ATP content) against the NCATS DSHEA and TCM libraries (AID 1794840); also: 0% is about no effect
# In short: (§1)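 Same wells read twice: first fluorescence from cleaved GF-AFC substrate (25 uM final, 30 min, 37C) for live-cell protease, then CellTiter-Glo luminescence after 30 min at room temperature for ATP. HepG2 cells were exposed ~24 h to substances.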
# [14] = HepG2 viability counterscreen (readout 1: protease activity) against the NCATS DSHEA and TCM libraries (AID 1794841);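 also: cells exposed to compounds for about 24 h before the protease read; 0% is about no effect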
# In short: as §1
# [15] = NCATS anti-infectives library activity on HEK293 viability as a counter-qHTS vs the C. elegans viability qHTS (AID 1745854); also: % is scaled to controls: 0 for no effect and ±100 for the full control effect
# In short: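 HEK293 cells, 1500 per well, exposed 24 hr at 37C in 5% CO2 to compounds in a 1:5 titration, up to 41.7 uM final. Viability read as CellTiter-Glo luminescence after 10 min at room temperature.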
# Chain of Rap guanine nucleotide exchange factor 4 (Homo sapiens) (Q8WZA2 whole entry, looked up): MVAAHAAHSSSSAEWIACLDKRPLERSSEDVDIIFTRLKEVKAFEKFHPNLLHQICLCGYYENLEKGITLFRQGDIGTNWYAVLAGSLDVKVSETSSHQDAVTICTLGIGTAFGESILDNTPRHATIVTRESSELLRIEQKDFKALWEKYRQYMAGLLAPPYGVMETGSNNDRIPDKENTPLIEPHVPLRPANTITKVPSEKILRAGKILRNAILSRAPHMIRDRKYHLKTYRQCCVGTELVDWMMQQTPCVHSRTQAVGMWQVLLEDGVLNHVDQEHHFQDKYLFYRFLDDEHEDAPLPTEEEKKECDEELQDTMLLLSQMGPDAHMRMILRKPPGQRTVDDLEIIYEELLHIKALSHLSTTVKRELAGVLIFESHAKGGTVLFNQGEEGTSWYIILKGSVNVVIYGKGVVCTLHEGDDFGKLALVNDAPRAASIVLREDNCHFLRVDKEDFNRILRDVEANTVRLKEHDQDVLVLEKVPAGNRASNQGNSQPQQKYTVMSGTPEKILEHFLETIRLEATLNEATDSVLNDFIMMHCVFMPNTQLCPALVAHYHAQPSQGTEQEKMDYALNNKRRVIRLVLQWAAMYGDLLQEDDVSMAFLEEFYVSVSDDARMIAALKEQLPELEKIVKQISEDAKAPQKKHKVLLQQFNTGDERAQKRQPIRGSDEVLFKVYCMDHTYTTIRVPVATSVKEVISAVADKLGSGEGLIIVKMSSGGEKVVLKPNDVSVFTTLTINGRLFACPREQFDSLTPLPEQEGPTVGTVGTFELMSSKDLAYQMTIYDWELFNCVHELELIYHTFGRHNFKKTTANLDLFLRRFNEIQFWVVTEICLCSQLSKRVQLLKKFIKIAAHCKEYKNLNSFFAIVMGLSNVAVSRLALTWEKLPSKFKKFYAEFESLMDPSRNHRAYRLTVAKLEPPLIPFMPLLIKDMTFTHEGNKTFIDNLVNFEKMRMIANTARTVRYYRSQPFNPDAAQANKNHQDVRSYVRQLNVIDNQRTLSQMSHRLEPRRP
# Chain of Rap guanine nucleotide exchange factor 3 (Homo sapiens) (O95398 whole entry, looked up): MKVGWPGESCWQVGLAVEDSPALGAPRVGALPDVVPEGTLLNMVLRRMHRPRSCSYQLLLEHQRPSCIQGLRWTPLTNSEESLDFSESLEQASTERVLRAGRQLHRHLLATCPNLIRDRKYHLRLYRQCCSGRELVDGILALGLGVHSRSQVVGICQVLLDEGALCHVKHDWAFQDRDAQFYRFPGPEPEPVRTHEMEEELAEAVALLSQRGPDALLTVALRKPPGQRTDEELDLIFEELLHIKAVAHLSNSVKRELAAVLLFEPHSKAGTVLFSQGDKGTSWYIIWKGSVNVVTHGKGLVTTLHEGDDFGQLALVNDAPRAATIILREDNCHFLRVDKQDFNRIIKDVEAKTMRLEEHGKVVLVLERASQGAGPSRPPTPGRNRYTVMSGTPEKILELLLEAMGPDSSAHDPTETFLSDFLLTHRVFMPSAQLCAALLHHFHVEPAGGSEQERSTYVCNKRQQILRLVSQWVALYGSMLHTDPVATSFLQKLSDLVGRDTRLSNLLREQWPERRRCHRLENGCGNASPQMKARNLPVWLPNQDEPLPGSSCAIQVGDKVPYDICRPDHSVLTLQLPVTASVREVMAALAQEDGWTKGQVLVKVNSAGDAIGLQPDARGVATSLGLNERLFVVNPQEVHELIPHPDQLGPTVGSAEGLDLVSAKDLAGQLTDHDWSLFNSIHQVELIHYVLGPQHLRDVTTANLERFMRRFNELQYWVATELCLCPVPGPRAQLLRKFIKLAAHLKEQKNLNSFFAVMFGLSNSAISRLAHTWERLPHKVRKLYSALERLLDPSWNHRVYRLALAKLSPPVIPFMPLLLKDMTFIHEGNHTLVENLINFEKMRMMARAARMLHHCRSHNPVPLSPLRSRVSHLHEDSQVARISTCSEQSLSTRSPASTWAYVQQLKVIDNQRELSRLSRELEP
# Chain of Catechol O-methyltransferase (Homo sapiens) (P21964 whole entry, looked up): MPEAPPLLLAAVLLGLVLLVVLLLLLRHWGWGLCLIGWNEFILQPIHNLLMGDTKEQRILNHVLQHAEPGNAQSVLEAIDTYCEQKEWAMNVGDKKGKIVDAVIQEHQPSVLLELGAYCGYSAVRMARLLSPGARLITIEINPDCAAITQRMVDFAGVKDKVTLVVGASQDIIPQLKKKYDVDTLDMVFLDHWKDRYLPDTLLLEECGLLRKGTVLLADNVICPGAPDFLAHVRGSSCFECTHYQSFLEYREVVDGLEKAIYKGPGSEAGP
# Chain of Nicotinamide N-methyltransferase (Homo sapiens) (P40261 whole entry, looked up): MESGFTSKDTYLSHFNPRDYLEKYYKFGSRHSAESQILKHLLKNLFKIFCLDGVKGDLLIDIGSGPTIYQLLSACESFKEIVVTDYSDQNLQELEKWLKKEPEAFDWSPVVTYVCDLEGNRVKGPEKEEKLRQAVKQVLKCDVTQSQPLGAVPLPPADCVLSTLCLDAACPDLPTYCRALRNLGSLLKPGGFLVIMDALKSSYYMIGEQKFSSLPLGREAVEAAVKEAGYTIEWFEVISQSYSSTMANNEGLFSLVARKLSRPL
# Chain of Phenylethanolamine N-methyltransferase (Homo sapiens) (P11086 whole entry, looked up, the tested form may be a part): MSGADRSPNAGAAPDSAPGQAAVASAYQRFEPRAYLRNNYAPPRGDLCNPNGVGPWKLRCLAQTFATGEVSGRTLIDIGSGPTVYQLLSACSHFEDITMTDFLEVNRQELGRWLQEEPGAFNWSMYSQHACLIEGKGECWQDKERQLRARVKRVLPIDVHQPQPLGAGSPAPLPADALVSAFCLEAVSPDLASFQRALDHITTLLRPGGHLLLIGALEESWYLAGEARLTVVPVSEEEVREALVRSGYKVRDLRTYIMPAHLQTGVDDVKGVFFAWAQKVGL
# Chain of Metallo-beta-lactamase type 2 (Klebsiella pneumoniae) (C7C422 whole entry, looked up): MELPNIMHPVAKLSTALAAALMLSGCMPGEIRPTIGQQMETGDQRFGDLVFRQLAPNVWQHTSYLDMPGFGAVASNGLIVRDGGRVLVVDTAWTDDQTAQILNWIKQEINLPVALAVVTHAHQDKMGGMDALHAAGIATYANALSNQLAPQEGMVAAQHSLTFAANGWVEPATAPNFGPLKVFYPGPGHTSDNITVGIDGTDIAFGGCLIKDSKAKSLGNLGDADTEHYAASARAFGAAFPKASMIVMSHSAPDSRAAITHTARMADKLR
smiles,measurement,setting,value
O=C1NC(=O)/C(=C/c2ccc3nccnc3c2)S1,Potency,[1],inactive
same,Potency,[2],inactive
O=C1C(SCCO)=C(SCCO)C(=O)c2ccccc21,Potency,[3],inactive
same,Potency,[4],inactive
same,Potency,[5],inactive
same,outcome,[6],inactive
same,activity,[7],-43.3%
same,Potency,[8],4.85 µM (active)
same,activity,[9],-76.1%
same,activity,[10],-72.3%
CCN1/C(=C/C(C)=O)Sc2ccc(OC)cc21,Potency,[1],inactive
same,Potency,[2],inactive
O=C(O)c1ccccc1Nc1cccc(C(F)(F)F)c1,Potency,[11],inactive
same,Potency,[12],inactive
same,Potency,[3],inactive
same,Potency,[4],inactive
c1ccc(CCNc2nc(-c3ccccc3)cs2)cc1,Potency,[12],inactive
same,Potency,[3],inactive
same,Potency,[4],inactive
same,Potency,[5],inactive
CS(=O)(=O)c1ccc(-n2nc(C(F)(F)F)cc2-c2ccc(F)cc2)cc1,Potency,[1],inactive
same,Potency,[11],inactive
same,Potency,[2],inactive
CCCCN(CC)c1nc(C)nc2c1c(C)cn2-c1c(C)cc(C)cc1C,Potency,[11],inactive
same,Potency,[2],inactive
CN1CCc2cccc3c2C1Cc1ccc(O)c(O)c1-3 (stereo unspecified),activity,[7],5.12%
same,"activity change, negative = inhibition",[8],3.98%
same,activity,[9],0.623%
same,activity,[10],3.44%
O=C(O)c1cc([N+](=O)[O-])ccc1NCCCc1ccccc1,Potency,[12],inactive
same,Potency,[3],inactive
same,Potency,[4],inactive
CCCCCCCCCCCCCCCCCC(=O)O,Potency,[1],inactive
same,Potency,[11],inactive
same,outcome,[13],inactive
same,outcome,[14],inactive
CCC1C(=O)OCC1Cc1cncn1C (stereo unspecified),Potency,[1],inactive
same,Potency,[11],inactive
same,Potency,[2],inactive
COc1cc(/C=C/C(=O)CC(=O)/C=C/c2ccc(O)c(OC)c2)ccc1O,Potency,[1],11.8 µM (active)
same,Potency,[11],8.33 µM (active)
same,activity,[7],-53.7%
same,"activity change, negative = inhibition",[8],-2.93%
same,activity,[9],-4.44%
same,activity,[10],9.5%
same,outcome,[15],inactive
Cc1ccc(O)c(N=Nc2ccccc2)n1,Potency,[3],inactive
same,Potency,[4],inactive
same,Potency,[2],inactive
OCC1O[C@H]([S-])[C@H](O)[C@@H](O)[C@@H]1O.[Au+] (stereo partly specified),activity,[7],-38.3%
same,Potency,[8],4.85 µM (active)
same,activity,[9],-21.4%
same,activity,[10],-1.84%
COC(=O)C1=C(C)NC(C)=C(C(=O)OC)C1c1cccc(NC(=O)NCCCN2CCC(c3cccc(OC)c3)CC2)c1,Potency,[1],4.59 µM (active)
same,Potency,[11],4.59 µM (active)
same,activity,[7],-1.21% and -6.68%
same,"activity change, negative = inhibition",[8],0% and 10.5%
same,activity,[9],-24.5% and -25.9%
same,activity,[10],0.516% and -5.06%
CCN(CC)CCCCNc1ncc2cc(-c3c(Cl)cccc3Cl)c(NC(=O)NC(C)(C)C)nc2n1,Potency,[1],1.45 µM (active)
same,Potency,[11],3.65 µM (active)
same,activity,[7],-7.59% and -2.1%
same,"activity change, negative = inhibition",[8],0.993% and 9.36%
same,activity,[9],-17.4% and -14.9%
same,activity,[10],-6.92% and -0.98%
CCOC(=O)N1CCN(/[N+]([O-])=N/Oc2ccc([N+](=O)[O-])cc2[N+](=O)[O-])CC1,Potency,[1],7.42 µM (active)
same,Potency,[11],5.9 µM (active)
same,activity,[7],-99.7%
same,"activity change, negative = inhibition",[8],-4.08%
same,activity,[9],-19%
same,activity,[10],-3.94%
O=[N+]([O-])c1ccc(CNc2nc(NCc3cccc(C(F)(F)F)c3)nc3nc[nH]c23)cc1,activity,[7],-6.92% and 9.66%
same,"activity change, negative = inhibition",[8],-3.71% and 5.72%
same,activity,[9],-49.3% and -10.9%
same,activity,[10],-13.5% and 7.65%
same,Potency,[2],inactive
COC(=O)c1c(C)[nH]c(C)c1C(=O)c1ccccc1Cc1ccccc1,Potency,[12],inactive
same,Potency,[3],inactive
same,Potency,[2],inactive
CN1CC(=O)N/C1=N/C(=O)Nc1cccc(Cl)c1,Potency,[1],inactive
same,Potency,[11],inactive
same,Potency,[2],inactive
COC(=O)C1=C(C)NC(C)=C(C(=O)OCC(C)C)C1c1ccccc1[N+](=O)[O-] (stereo unspecified),Potency,[11],26.6 µM (active)
Oc1cc2c(cc1O)CN(C(=S)NCCc1ccc(Cl)cc1)CCC2,Potency,[3],inactive
same,Potency,[4],inactive
same,activity,[7],160%
same,"activity change, negative = inhibition",[8],2.52%
same,activity,[9],-17.6%
same,activity,[10],0.243%
same,Potency,[2],inactive
Cn1cc(C2=C(c3ccc(Cl)cc3Cl)C(=O)NC2=O)c2ccccc21,Potency,[1],6.51 µM (active)
same,Potency,[11],6.51 µM (active)
same,Potency,[12],inactive
same,Potency,[3],inactive
same,"activity change, negative = inhibition",[5],2.07% [at 12.7 µM] (inactive)
same,outcome,[6],inactive
same,Potency,[2],inactive
O=C(Nc1ccc2[nH]ncc2c1)C1CCC1,Potency,[1],inactive
same,Potency,[11],inactive
same,Potency,[2],inactive
O=Cc1ccc(O)c(O)c1O,Potency,[11],16.8 µM (active)
CCOC(=O)C1=C(C)NC(C)=C(C(=O)OCC)C1c1c(F)c(F)c(F)c(F)c1F,Potency,[3],inactive
same,Potency,[4],inactive
same,Potency,[5],44.1 µM (active)
same,Potency,[2],inactive
N.N.N.N.N.N.N.N.N.N.N.N.N.N.O.O.[Ru+4].[Ru+5].[Ru+5],activity,[7],-14.7%
same,Potency,[8],30.6 µM (active)
same,activity,[9],-45.3%
same,activity,[10],-7.59%
C#CCN1C(C)=C(C(=O)OC)C(c2cccc([N+](=O)[O-])c2)C(C(=O)OCC)=C1C (stereo unspecified),Potency,[3],inactive
same,Potency,[4],inactive
same,Potency,[5],6.98 µM (active)
Oc1cc(O)cc(/C=C/c2ccc(O)c(O)c2)c1,Potency,[1],6.51 µM (active)
same,Potency,[11],7.31 µM (active)
same,activity,[7],119%
same,"activity change, negative = inhibition",[8],-14.6%
same,activity,[9],-18.4%
same,activity,[10],-8.17%
same,Potency,[2],inactive
O=C(O)CC[C@@H](C(=O)O)N1C(=O)c2ccccc2C1=O,activity,[7],-23.9%
same,"activity change, negative = inhibition",[8],-2.85%
same,activity,[9],-12.9%
same,activity,[10],-4.01%
O=C(O)Cc1ccc(-c2ccccc2)cc1,Potency,[11],inactive
O=C(c1cc(O)c(O)c([N+](=O)[O-])c1)c1ccccc1F,activity,[7],-103%
same,"activity change, negative = inhibition",[8],-5.06%
same,activity,[9],-15.6%
same,activity,[10],-23.2%
S=c1[nH]c(-c2ccccc2)cn1-c1ccccc1,Potency,[2],inactive
O=C(c1ccc(Cl)cc1)N1CCN(c2ccc([N+](=O)[O-])c3ncccc23)CC1,Potency,[2],inactive
CC(C)(C=O)Cc1cc(C(C)(C)C)c(O)c(C(C)(C)C)c1,activity,[7],2.63%
same,"activity change, negative = inhibition",[8],1.77%
same,activity,[9],-8.99%
same,activity,[10],-4.11%
same,Potency,[2],inactive
Oc1ccc(C2CNCc3sccc32)cc1O (stereo unspecified),activity,[7],133%
same,"activity change, negative = inhibition",[8],1.13%
same,activity,[9],-8.32%
same,activity,[10],0.43%
same,Potency,[2],inactive
CCC(CO)Nc1nc(NCc2ccccc2)c2ncn(C(C)C)c2n1 (stereo unspecified),Potency,[2],inactive

# — PubChem BioAssay (NCATS)
